Values without a mark were called inactive. Inconclusive results are not listed. Activity calls are given as the source filed them. Unless noted, calls follow the shape of the full dose curve.

Assay [1] is described as follows: Nuclear factor erythroid 2-related factor 2/antioxidant responsive element (Nrf2/ARE) small molecule agonists: qHTS cell viability counter screen in human keratinocytes (AID 1919968; active = well fitted curve in the direction sought with a large enough effect in the repeat runs; an effect the other way counts as inactive or inconclusive; also: nearly all actives have a fitted effect of over 55% in size). In outline: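 CellTiter-Fluor fluorescence, read 1 h after reagent, gave viability in the same wells as the ARE-luciferase assay. KeratinoSens cells (1,500/well) had 23 h compound exposure at 37 C/5% CO2 following 5 h plating.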
(In general: In qHTS, concentration-response curves come from the screen itself.)

Assay [2] can be described thus: Nuclear factor erythroid 2-related factor 2/antioxidant responsive element (Nrf2/ARE) small molecule agonists: luciferase reporter gene qHTS assay in human keratinocytes (AID 1919969). Also: nearly all actives have a fitted effect of over 35% in size. Also: potency is read from the fitted curve at half-maximal effect. In general terms: A reporter such as luciferase makes a cellular process visible.
In assay [3] the target is Gonadotropin-releasing hormone receptor (Homo sapiens) (UniProt P30968). The assay is described as follows: Human gonadotropin-releasing hormone receptor (GnRHR) small molecule agonists, calcium flux assay in GnRHR-HEK293 cells (AID 1920063). Also: nearly all actives have a fitted effect of over 35% in size. In outline:
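Agonist mode: compounds at 15 concentrations, in triplicate, went onto calcium dye-loaded GnRHR-HEK293 cells. Intracellular calcium was then followed as 480/540 nm fluorescence at 1 s intervals over 3 min.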
(In general: A change in cytosolic calcium serves as a functional read-out for many receptors and channels.)

In assay [4] the target is KiSS-1 receptor (Homo sapiens) (UniProt Q969F8). The experiment in a line: Human kisspeptin (KISS1R) small molecule agonists, calcium flux assay in KISS1R-HEK293 cells (AID 1920064; active = well fitted curve in the direction sought with a large enough effect in the repeat runs; an effect the other way counts as inactive or inconclusive). The essentials:
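Agonist mode: intracellular calcium rise tracked at 1 s intervals over 3 min (480/540 nm) immediately after compound addition to dye-loaded KISS1R-HEK293 stable cells. Each compound tested at 15 concentrations in triplicate.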

Assay [5] is described as follows: G protein-coupled receptor (GPCR) small molecule agonists, calcium flux assay: HEK293 wild type cell line counter screen (AID 1920065). In outline: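 Calcium flux counter screen: compound added in agonist mode at 15 concentrations in triplicate to dye-loaded parental HEK293 cells. Fluorescence (480/540) read kinetically for 3 min; ATP served as positive control.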

Assay [6] is described as follows: p53 small molecule agonists, cell-based qHTS assay with human liver microsomes (AID 1963577).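 Also: p53 response element beta-lactamase reporter cells with liver microsomes plus NADPH.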 In outline: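 Metabolically competent format: test substances, human liver microsomes and NADPH (both 0.5 mg/mL final) incubated with p53RE-bla cells 16 h at 37 C. Beta-lactamase reporter signal then quantified by fluorescence.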
A short description of assay [7]: p53 small molecule agonists, cell-based qHTS assay with rat liver microsomes (AID 1963578). In outline: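 Each plate received p53RE-bla cells, then compound, then rat liver microsomes and NADPH (both 0.5 mg/mL final). Plates were held 16 h at 37 C, and beta-lactamase activity was detected with LiveBLAzer over 2 h.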
A short description of assay [8]: p53 small molecule agonists, cell-based qHTS assay with human liver microsomes: qHTS cell viability counter screen (AID 1963579). Also: nearly all actives have a fitted effect of over 45% in size. The essentials:
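Tox21 library compounds, delivered from DMSO stocks, were tested on p53RE-bla cells together with 0.5 mg/mL human liver microsomes and 0.5 mg/mL NADPH (final) over 16 h at 37 C; CellTiter-Glo luminescence served as the cytotoxicity measure.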

Assay [9] can be described thus: p53 small molecule agonists, cell-based qHTS assay with rat liver microsomes: qHTS cell viability counter screen (AID 1963580). Also: nearly all actives have a fitted effect of over 45% in size. The essentials: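 Counter screen for cytotoxicity under metabolic activation: rat liver microsomes and NADPH, 0.5 mg/mL final each, added with compounds to p53RE-bla HCT-116 cells; 16 h at 37 C, then ATP luminescence read.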
Assay [10] in a line: p53 small molecule agonists, cell-based qHTS assay: qHTS cell viability counter screen (AID 1963581). Also: nearly all actives have a fitted effect of over 45% in size. The essentials: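 Counter screen read by CellTiter-Glo luminescence (ATP content, 30 min at room temperature), run in the same wells as the beta-lactamase reporter read. HCT-116 p53RE-bla cells saw compounds for 16 h at 37 C.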
A short description of assay [11]: p53 small molecule agonists, cell-based qHTS assay (AID 1963582; active = well fitted activation curve with a large enough effect in the signal ratio in the repeat runs, not every such curve was filed as active; the % refers to the signal ratio). The essentials: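 Read-out is beta-lactamase FRET fluorescence after 2 h at room temperature with LiveBLAzer B/G substrate. p53 response element-bla cells were treated 16 h at 37 C with compounds in DMSO, added 5 h after seeding.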
For assay [12], the target named is Muscarinic acetylcholine receptor M1 (Homo sapiens) (UniProt P11229). The experiment in a line: Cholinergic receptor muscarinic 1 (CHRM1) small molecule antagonists, cell-based qHTS assay (AID 1963588). Also: nearly all actives have a fitted effect of over 40% in size. The essentials:
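Compounds were tested at 15 concentrations in three independent runs. Dye-loaded CHRM1-CHO cells were exposed 5 min at room temperature before stimulation by acetylcholine added at 50nM. Intracellular calcium was read kinetically on FDSS for 3 min.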

Assay [13] shares this target. The assay is described as follows: Cholinergic receptor muscarinic 1 (CHRM1) small molecule agonists, cell-based qHTS assay (AID 1963589). Also: nearly all actives have a fitted effect of over 35% in size. The essentials:
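Agonist-mode calcium-flux screen: compounds at 15 concentrations, three independent runs, were pin-transferred onto dye-loaded human CHRM1-CHO cells. Fluorescence was then recorded kinetically every second over minutes.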

Assay [14] can be described thus: cAMP Responsive Elements (CRE) small molecule agonists, cell-based qHTS assay (AID 1963590). The essentials:
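Agonist mode: compound added to CRE-bla HEK 293T cells (2,000/well, 18 h after plating) for 3 h at 37 C/5% CO2. Reporter activity detected via FRET beta-lactamase substrate, 2 h room-temperature loading.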

The nature of assay [15]: cAMP Responsive Elements (CRE) small molecule antagonists, cell-based qHTS assay (AID 1963591; active = well fitted inhibition curve with a large enough effect in the signal ratio in the repeat runs, not every such curve was filed as active; the % refers to the signal ratio). In outline: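 Antagonist mode: compounds are added alongside the adenylyl cyclase activator NKH477 (0.25 uM final) to CRE-bla HEK293T cells for 3 h. LiveBLAzer FRET substrate, 2 h at room temperature, reports bla expression.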
In assay [16] the target is Beta-2 adrenergic receptor (Homo sapiens) (UniProt P07550). The experiment in a line: Adrenergic beta2 receptor (ADRB2) small molecule antagonists, cell-based qHTS assay (AID 1963592). Also: series mostly up to about 92 µM; nearly all actives have a fitted effect of over 50% in size. In outline:
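Assay format: CHO-ADRB2 cells, 18-20hr seeding at 37C/5% CO2, then compound plus 1nM isoproterenol agonist mix for 0.5hr RT. Homogeneous time-resolved fluorescence cAMP detection after 1hr, expressed as 665/615 nm ratio.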

Assay [17] addresses D(2) dopamine receptor (Homo sapiens) (UniProt P14416). The assay is described as follows: Dopamine D2 receptor (DRD2) small molecule agonists, cell-based qHTS assay (AID 1963594). Also: nearly all actives have a fitted effect of over 35% in size. In outline: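 HEK293 cells stably expressing DRD2 were cultured 24 h at 37 C, then given Ro20-1724 (0.1 mM final) and compounds for 10 min at room temperature. NKH477 (200nM) was then added for 30 min. cAMP was read by HTRF.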

For assay [18] the target is unchanged. The experiment in a line: Dopamine D2 receptor (DRD2) small molecule antagonists, cell-based qHTS assay (AID 1963595; active = well fitted inhibition curve with a large enough effect in the signal ratio in the repeat runs, with a control signal flat; the % refers to the signal ratio). The essentials: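 HEK293 cells stably expressing DRD2 were preincubated with 0.1 mM Ro20-1724, then with compound for 10 min at room temperature. Cells were stimulated with 200 nM NKH477 plus 12 nM quinpirole for 30 min, and cAMP was read by HTRF.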

The target of assay [19] is 5-hydroxytryptamine receptor 2A (Homo sapiens) (UniProt P28223). The assay is described as follows: 5-hydroxytryptamine receptor 2A (HTR2A) small molecule agonists, cell-based qHTS assay (AID 1963587). Also: nearly all actives have a fitted effect of over 30% in size. The essentials: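 HTR2A-CHO cells, plated 18 h at 37 C/5% CO2, dye-loaded 1 h at 37 C; compounds in DMSO added by pin tool (agonist mode). Intracellular calcium flux read as kinetic fluorescence on FDSS over 2 min at 1 s intervals.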

Assay [20] has as its target Beta-2 adrenergic receptor (Homo sapiens) (UniProt P07550). The experiment in a line: Adrenergic beta2 receptor (ADRB2) small molecule agonists, cell-based qHTS assay (AID 1963593).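 Also: CHO cells stably overexpressing human ADRB2.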 The essentials:
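CHO cells stably over-expressing ADRB2 were plated overnight at 37C, then dosed with compounds plus a stimulation mix containing 100uM IBMX and 25uM Ro-20-1724 for 0.5hr at room temperature. cAMP was measured by HTRF competition, 1hr.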

Chain of Muscarinic acetylcholine receptor M1 (Homo sapiens) (P11229 whole entry, looked up): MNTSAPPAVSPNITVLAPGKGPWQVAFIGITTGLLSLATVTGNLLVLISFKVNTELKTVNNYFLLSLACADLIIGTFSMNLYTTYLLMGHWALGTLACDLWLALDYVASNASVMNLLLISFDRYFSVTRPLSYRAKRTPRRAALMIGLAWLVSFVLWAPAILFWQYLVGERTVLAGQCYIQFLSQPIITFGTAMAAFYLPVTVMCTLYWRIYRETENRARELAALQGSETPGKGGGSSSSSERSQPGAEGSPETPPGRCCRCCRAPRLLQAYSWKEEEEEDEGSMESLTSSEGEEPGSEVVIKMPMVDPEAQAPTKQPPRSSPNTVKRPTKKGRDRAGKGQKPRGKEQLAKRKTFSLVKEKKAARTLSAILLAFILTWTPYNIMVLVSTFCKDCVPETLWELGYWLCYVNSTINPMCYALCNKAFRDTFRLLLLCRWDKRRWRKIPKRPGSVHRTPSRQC
Chain of KiSS-1 receptor (Homo sapiens) (Q969F8 whole entry, looked up): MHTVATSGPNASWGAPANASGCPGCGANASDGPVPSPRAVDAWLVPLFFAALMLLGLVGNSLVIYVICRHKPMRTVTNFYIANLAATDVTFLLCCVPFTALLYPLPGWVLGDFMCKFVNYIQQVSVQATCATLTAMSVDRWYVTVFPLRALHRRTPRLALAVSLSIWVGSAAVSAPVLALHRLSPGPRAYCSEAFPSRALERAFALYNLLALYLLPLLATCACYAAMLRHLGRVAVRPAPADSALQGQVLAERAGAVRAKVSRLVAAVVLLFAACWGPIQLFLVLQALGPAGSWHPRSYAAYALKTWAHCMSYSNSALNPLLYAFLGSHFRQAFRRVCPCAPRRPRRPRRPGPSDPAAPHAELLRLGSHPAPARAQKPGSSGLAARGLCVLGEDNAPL
Chain of D(2) dopamine receptor (Homo sapiens) (P14416 whole entry, looked up): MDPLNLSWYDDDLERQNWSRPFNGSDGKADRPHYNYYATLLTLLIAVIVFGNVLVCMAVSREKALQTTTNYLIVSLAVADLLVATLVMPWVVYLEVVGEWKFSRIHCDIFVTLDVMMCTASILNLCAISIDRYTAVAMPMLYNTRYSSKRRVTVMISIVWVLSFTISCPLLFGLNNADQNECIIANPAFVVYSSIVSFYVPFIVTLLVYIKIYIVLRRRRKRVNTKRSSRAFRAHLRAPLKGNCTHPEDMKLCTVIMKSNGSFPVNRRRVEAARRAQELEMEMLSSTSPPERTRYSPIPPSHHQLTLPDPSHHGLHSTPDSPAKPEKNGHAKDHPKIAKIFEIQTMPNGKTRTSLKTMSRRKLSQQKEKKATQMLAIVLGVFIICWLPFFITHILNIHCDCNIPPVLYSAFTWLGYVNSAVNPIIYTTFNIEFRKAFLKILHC
Chain of Gonadotropin-releasing hormone receptor (Homo sapiens) (P30968 whole entry, looked up): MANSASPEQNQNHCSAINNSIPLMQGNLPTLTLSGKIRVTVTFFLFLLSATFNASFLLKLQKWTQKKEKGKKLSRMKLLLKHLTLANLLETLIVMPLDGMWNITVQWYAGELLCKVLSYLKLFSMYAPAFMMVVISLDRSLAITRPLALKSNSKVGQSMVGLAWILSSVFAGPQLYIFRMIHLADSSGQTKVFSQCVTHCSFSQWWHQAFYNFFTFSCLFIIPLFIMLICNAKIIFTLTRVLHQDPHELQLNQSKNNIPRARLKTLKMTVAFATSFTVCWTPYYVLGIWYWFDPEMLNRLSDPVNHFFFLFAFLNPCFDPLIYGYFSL
Chain of Beta-2 adrenergic receptor (Homo sapiens) (P07550 whole entry, looked up): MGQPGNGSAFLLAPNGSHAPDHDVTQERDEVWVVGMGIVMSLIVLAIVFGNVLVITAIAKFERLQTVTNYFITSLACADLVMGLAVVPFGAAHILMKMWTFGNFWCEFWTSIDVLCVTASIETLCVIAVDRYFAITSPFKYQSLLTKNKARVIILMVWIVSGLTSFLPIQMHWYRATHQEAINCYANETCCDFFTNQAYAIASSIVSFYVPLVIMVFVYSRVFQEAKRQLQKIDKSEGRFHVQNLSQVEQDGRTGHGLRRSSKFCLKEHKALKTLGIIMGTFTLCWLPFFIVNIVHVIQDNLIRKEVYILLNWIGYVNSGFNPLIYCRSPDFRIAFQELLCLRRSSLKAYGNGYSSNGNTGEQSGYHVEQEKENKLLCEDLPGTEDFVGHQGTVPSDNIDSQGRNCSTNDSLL
Chain of 5-hydroxytryptamine receptor 2A (Homo sapiens) (P28223 whole entry, looked up): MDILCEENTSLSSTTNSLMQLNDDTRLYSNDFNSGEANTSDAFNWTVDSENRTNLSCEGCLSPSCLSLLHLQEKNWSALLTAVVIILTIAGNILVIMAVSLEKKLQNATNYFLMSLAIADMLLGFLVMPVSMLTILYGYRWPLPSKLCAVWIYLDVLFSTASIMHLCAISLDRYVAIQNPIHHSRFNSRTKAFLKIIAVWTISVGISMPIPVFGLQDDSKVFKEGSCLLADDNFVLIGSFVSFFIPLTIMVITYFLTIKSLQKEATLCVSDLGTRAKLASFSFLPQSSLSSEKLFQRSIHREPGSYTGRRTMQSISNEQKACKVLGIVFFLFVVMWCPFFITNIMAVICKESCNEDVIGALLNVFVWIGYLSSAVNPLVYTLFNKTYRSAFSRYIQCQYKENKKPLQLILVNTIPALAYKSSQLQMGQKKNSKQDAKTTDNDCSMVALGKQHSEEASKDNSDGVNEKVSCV

On to `CC(CC(C)(C)C)CC(C)(C)CC(C)(C)C` (centres undefined), for which the Potency entry in assay [1], in assay [2], in assay [3], in assay [6], in [7] and in assay [8] was “inactive” in each case. Besides, the Potency entry in assay [9], in assay [10], in assay [11], in assay [12], in [13] and in [14] was “inactive” each time. Besides, the Potency result in assay [15], in assay [16], in [17] and in assay [18] was “inactive” throughout. Moreover, the result in [4] and in [5] was inactive.
Consider `O=c1c2ccccc2nnn1CCl`, for which the Potency entry in [1], in assay [2], in assay [3], in assay [6], in assay [7] and in [8] was “inactive” throughout. Besides, the Potency entry in [9], in assay [10], in assay [11], in assay [19], in [12] and in [13] was “inactive” in each case. In addition, the Potency result in assay [14], in assay [15], in assay [16] and in assay [20] was “inactive” in each case. Also, the outcome in assay [4] and in assay [5] was inactive.
In the case of `C=CCOC(=O)/C=C\C(=O)OCC=C`, the Potency entry in assay [1], in assay [3], in assay [6], in assay [7], in assay [8] and in [9] was “inactive” throughout. Besides, the Potency result in assay [10], in assay [11], in assay [12], in assay [13], in assay [16] and in assay [20] was “inactive” in each case. Also, the Potency entry in assay [17] and in assay [18] was “inactive” in each case. The Potency in [2] is 24.8 µM (active). The result in assay [4] and in [5] was inactive.
In the case of `CCCCCCCCN`, the Potency result in [1], in [2], in assay [3], in assay [6], in assay [7] and in assay [8] was “inactive” throughout. Also, the Potency entry in assay [9], in assay [10], in [11], in [12], in assay [13] and in assay [14] was “inactive” throughout. Further, the Potency result in [15], in assay [17] and in assay [18] was “inactive” each time. Moreover, the outcome in assay [4] and in [5] was inactive.
For `COc1ccc(-n2nc(CCC(=O)N(C)O)cc2-c2ccc(Cl)cc2)cc1`, the Potency result in assay [1], in assay [2], in assay [3], in assay [6], in assay [7] and in assay [8] was “inactive” in each case. Moreover, the Potency entry in [9], in assay [10], in assay [11], in assay [13], in [14] and in assay [15] was “inactive” each time. In addition, the Potency result in [16], in assay [17] and in [18] was “inactive” in each case. The outcome in [4] and in assay [5] was inactive.
`CCCCCCCCCC[N+](C)(C)[O-]`: the Potency entry in assay [1], in [2], in assay [3], in assay [6], in assay [7] and in assay [8] was “inactive” each time. Besides, the Potency result in assay [9], in assay [10], in [11], in assay [12], in [13] and in assay [15] was “inactive” throughout. Besides, the Potency result in assay [16], in assay [20], in [17] and in assay [18] was “inactive” in each case. The outcome in [4] and in assay [5] was inactive.
Take `CC1(C)S[C@@H]2[C@H](N=CN3CCCCCC3)C(=O)N2[C@H]1C(=O)O`: the Potency result in assay [1], in assay [2], in assay [3], in assay [6], in assay [7] and in [8] was “inactive” throughout. Further, the Potency result in assay [9], in assay [10], in assay [11], in [12], in [13] and in assay [14] was “inactive” in each case. Also, the Potency result in assay [15], in assay [16], in assay [17] and in assay [18] was “inactive” each time. In addition, the result in [4] and in assay [5] was inactive.
With `CCCCCCCCC=O`, the Potency entry in [1], in assay [2], in assay [3], in assay [6], in assay [7] and in assay [8] was “inactive” each time. For the same compound, the Potency result in [9], in assay [10], in assay [11], in [12], in assay [13] and in [14] was “inactive” each time. In addition, the Potency entry in [16] and in assay [17] was “inactive” throughout. Besides, the result in assay [4] and in assay [5] was inactive.

The record behind these values is PubChem BioAssay (Tox21).
